From PubChem BioAssay (EPA / NIEHS) come the findings set out here.

SMILES strings stand for the structures. Where “and” joins values, the source holds several entries; their conditions need not be identical. Identical values can stand only once. Results filed as inconclusive are left out. Calls of active or inactive are those of the source. How the source made its calls, unless noted: active means hit-call score of the fitted dose curve at least 0.9, where 1 is the maximum; inconclusive means response in the unintended direction; inactive means score below 0.9.

Assay [1] deals with Nucleoli Translocation, AR (gene 367) (UniProt P10275). As to the kind of experiment: UPITT_HCI_U2OS_AR_TIF2_Nucleoli_Antagonist: University of Pittsburgh U2OS Androgen Receptor-Transcriptional Intermediary Factor 2 (AR-TIF2) Antagonism High Content Imaging Assay for Nucleoli Translocation (AID 2283997). In short, it runs like this: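 Compounds are added at 20 uM final concentration in 0.2% DMSO to U2OS cells carrying AR-RFP and TIF2-GFP fusions. Nucleolar AR-RFP fluorescence is then quantified by automated imaging. Antagonism is fitted positively against DHT baseline.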
Nucleoli Translocation, AR (gene 367), sequence (P10275 whole entry, looked up, the tested form may be a part): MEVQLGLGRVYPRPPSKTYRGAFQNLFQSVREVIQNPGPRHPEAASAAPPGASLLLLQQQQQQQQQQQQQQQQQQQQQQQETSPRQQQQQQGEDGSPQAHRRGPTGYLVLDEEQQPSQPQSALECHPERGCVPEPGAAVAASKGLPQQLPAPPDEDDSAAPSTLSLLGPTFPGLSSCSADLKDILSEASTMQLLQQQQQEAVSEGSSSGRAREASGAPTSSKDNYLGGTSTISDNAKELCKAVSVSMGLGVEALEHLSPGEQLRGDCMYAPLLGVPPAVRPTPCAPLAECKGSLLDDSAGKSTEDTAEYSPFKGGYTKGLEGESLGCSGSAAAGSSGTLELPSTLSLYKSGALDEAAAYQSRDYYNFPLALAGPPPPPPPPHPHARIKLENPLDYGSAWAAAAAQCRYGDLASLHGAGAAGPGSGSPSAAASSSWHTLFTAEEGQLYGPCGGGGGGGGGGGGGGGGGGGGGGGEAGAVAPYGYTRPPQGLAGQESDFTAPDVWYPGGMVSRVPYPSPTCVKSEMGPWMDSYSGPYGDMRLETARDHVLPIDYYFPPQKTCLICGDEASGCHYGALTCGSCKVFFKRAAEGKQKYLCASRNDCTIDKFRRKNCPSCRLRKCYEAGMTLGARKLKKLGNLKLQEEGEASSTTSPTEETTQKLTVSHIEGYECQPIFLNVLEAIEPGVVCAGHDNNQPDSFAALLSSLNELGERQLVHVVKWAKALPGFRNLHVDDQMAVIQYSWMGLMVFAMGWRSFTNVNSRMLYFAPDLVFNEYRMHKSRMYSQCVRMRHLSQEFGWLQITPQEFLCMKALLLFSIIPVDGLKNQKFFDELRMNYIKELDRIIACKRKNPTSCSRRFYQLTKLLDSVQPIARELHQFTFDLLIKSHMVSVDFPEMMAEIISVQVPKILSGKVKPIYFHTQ

Assay [2] addresses Ratio of Nucleoli Translocation and Cytoplasm, AR (gene 367) (UniProt P10275). As to the kind of experiment: UPITT_HCI_U2OS_AR_TIF2_Nucleoli_Cytoplasm_Ratio_Antagonist: University of Pittsburgh U2OS Androgen Receptor-Transcriptional Intermediary Factor 2 (AR-TIF2) Antagonism High Content Imaging Assay for Ratio of Nucleoli Translocation and Cytoplasm (AID 2283999).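 Further: antagonists lower the DHT-driven ratio of nucleolar to cytoplasmic red signal.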 In short, it runs like this: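 Read-out is the ratio of nucleolar to cytoplasmic AR-RFP fluorescence, imaged by high-content microscopy in U2OS cells coexpressing TIF2-GFP. Single-point 20 uM screen, triplicate confirmation, then 0.195–50 uM dose response; activity referenced to DHT baseline.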

For assay [3] the target is unchanged. Put plainly: UPITT_HCI_U2OS_AR_TIF2_Nucleoli_Cytoplasm_Ratio_Agonist: University of Pittsburgh U2OS Androgen Receptor-Transcriptional Intermediary Factor 2 (AR-TIF2) Agonism High Content Imaging Assay for Ratio of Nucleoli Translocation and Cytoplasm (AID 2284000).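 Further: hits raise the red nucleolar to cytoplasm ratio above vehicle.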 The method in brief:
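Human osteosarcoma U2OS line, AR-RFP plus TIF2-GFP; compounds 0.195–50 uM final, 0.5% DMSO. Readout: nucleolar/cytoplasmic RFP ratio by HCI, positive direction vs DMSO baseline.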

The nature of assay [4]: CCTE_Harrill_HTTr_Viability_MCF7: CCTE's 6-hour Cell Viability Assessment for the High-Throughput Transcriptomics (HTTr) Platform, in MCF-7 cells cultured in DMEM + 10% fetal bovine serum, Harrill Lab (AID 2284010; active means hit-call score of the fitted dose curve at least 0.9, where 1 is the maximum; inactive means score below 0.9). In short, it runs like this:
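PI exclusion, high-content imaging; 8-pt dilution series, 6 h exposure; bidirectional fit vs DMSO (neg. ctrl/baseline); gain of signal = loss of membrane integrity.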

A further assay has as its target THRA (gene 7067) (UniProt P10827). Put plainly: TOX21_TRA_COA_Agonist_Followup_ratio: Tox21 Thyroid Hormone Receptor alpha Agonism through Coactivator Recruitment Follow-Up Assay, Ratio (AID 2283948; active means hit-call score of the fitted dose curve at least 0.9, where 1 is the maximum; inactive means score below 0.9). In short, it runs like this: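 GST-TRa LBD 2.5 nM + 0.10% BSA + cpd; add fluorescein-SRC-2 200 nM, Tb-anti-GST 2 nM. TR-FRET ex 340, em 520/495 ratio. Norm: DMSO 0%, T3 100%; gain-of-signal fit.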

Another assay addresses THRB (gene 7068) (UniProt P10828). As to the kind of experiment: TOX21_TRB_COA_Agonist_Followup_ratio: Tox21 Thyroid Hormone Receptor beta Agonism through Coactivator Recruitment Follow-Up Assay, Ratio (AID 2283963; active means hit-call score of the fitted dose curve at least 0.9, where 1 is the maximum; inactive means score below 0.9). The method in brief:
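Agonism is measured as coactivator recruitment in a purified-protein TR-FRET format, using GST-TRβ LBD at 5.0 nM, fluorescein-SRC-2 peptide at 200 nM and Tb-labeled anti-GST antibody at 2 nM. Values are 520:495 nm ratios relative to DMSO (0%) and T3 (100%).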

Assay [5] is described as follows: TOX21_TR_RXR_BLA_Agonist_Followup_viability: Viability Assessment in the Tox21 Thyroid Hormone Receptor beta Retinoid X Receptor alpha (RXRa) Agonism Beta-lactamase (BLA) Follow-Up Assay (AID 2283970). In short, it runs like this:
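CellTiter-Glo ATP quantitation as viability read-out in RXRa-bla HEK293T cells (2,500/well, charcoal-stripped 2% FBS medium), 16h compound incubation at 37C. Loss of signal versus DMSO taken as cytotoxicity, analyzed by bidirectional curve fitting.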

A further assay relates to DIO1 (gene 1733). As to the kind of experiment: CCTE_GLTED_hDIO1: CCTE's human Deiodinase 1 (DIO1) Inhibition Assay, Great Lakes Toxicology and Ecology Division (GLTED) Lab (AID 2283987).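 Further: isolated human DIO1 enzyme in a cell-free setup rather than cells; enzyme activity read as free iodide liberated from substrate via Sandell-Kolthoff colorimetry.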 In short, it runs like this: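 Steps: human DIO1 enzyme plus test chemical, 3 h incubation; free iodide then quantified in a second Sandell-Kolthoff step by absorbance. DMSO served as negative control and baseline.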

Assay [6] is described as follows: CCTE_Shafer_MEA_acute_spike_number: CCTE's Neural Acute Assay for Total Number of Spikes, Shafer Lab (AID 2284008; active means hit-call score of the fitted dose curve at least 0.9, where 1 is the maximum; inactive means score below 0.9;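 further: curve fitted for decrease in spike count so AC50 reflects inhibitors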). The method in brief: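 Rat cortical cultures, DIV 13/15, 37 C. 40 min baseline rec, cpd 0.03-40 uM, 40 min post-dose rec. Band-pass 300-5000 Hz, spike threshold 8x rms; % change in spike count per well, DMSO neg ctrl, loss-of-signal fit.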
Assay [7] can be described thus: CCTE_Shafer_MEA_acute_firing_rate_mean: CCTE's Neural Acute Assay for Mean Firing Rate, Shafer Lab (AID 2284009; active means hit-call score of the fitted dose curve at least 0.9, where 1 is the maximum; inactive means score below 0.9;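 further: analyzed for loss of signal so actives lower firing rate relative to DMSO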). In short, it runs like this:
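Rat cortical neuron cultures matured to DIV 13 or 15, equilibrated 20 min at 37 C, then recorded 40 min for baseline. Compound (0.03-40 uM) added and a further 40 min recorded; percent change in mean firing rate calculated per well.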

Ratio of Nucleoli Translocation and Cytoplasm, AR (gene 367), sequence (P10275 whole entry, looked up): as the sequence (P10275 whole entry, looked up, the tested form may be a part) above
THRA (gene 7067), sequence (P10827 whole entry, looked up, the tested form may be a part): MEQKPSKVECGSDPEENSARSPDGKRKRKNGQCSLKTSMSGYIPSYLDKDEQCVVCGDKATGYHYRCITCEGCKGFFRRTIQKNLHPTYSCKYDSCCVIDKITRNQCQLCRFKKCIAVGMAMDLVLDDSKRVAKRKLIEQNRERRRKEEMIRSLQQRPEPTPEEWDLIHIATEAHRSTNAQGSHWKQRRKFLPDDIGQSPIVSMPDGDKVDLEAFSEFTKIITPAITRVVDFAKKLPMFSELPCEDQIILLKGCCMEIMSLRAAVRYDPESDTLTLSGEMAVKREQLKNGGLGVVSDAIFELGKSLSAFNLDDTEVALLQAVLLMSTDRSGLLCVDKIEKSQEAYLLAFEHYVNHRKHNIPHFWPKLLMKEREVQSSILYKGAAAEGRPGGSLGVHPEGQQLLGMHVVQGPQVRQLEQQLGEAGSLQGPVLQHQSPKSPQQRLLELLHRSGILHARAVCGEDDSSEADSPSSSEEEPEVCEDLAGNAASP
THRB (gene 7068), sequence (P10828 whole entry, looked up, the tested form may be a part): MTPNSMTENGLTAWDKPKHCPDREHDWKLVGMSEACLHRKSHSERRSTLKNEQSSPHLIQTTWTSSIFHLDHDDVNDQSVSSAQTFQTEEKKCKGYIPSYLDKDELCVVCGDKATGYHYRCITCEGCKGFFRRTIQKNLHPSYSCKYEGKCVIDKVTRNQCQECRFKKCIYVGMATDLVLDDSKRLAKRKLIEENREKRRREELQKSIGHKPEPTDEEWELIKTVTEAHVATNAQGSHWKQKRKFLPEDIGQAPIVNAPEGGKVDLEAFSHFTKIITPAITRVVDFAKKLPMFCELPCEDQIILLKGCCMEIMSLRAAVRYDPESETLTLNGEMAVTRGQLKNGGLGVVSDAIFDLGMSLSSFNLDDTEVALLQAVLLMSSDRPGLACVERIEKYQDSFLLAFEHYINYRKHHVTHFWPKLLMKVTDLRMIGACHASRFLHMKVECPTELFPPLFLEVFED

For `CCCCCCCC/C=C\CCCCCCCC(=O)OCC(O)CO` (configuration not stated), the compound was called inactive in assay [1], in assay [2] and in [3].

`CC1CCCCC1`: the call in assay [1], in [3] and in assay [4] was inactive.

On to `Cc1cccc(C)n1`, for which the outcome in assay [1], in [3] and in assay [4] was inactive.

Consider `CC(C)(C)c1cc(CCC(=O)OCC(COC(=O)CCc2cc(C(C)(C)C)c(O)c(C(C)(C)C)c2)(COC(=O)CCc2cc(C(C)(C)C)c(O)c(C(C)(C)C)c2)COC(=O)CCc2cc(C(C)(C)C)c(O)c(C(C)(C)C)c2)cc(C(C)(C)C)c1O`, for which the outcome in assay [4] was inactive.

What is called AC50 is the midpoint of the concentration-response curve, whichever way the signal moves. Consider `CCN=c1cc2oc3cc(NCC)c(C)cc3c(-c3ccccc3C(=O)OCC)c-2cc1C`, for which the half-maximal activity concentration (AC50) is 0.753 µM (active) in assay [2]; 13.6 µM (active) in assay [3]; 214 nM (active) and 159 nM (active) in [4].

For the compound `C[C@]12CC[C@H]3C(=CCc4cc(O)ccc43)[C@@H]1CCC2=O`, the outcome (in the assay with THRA (gene 7067); with THRB (gene 7068); in assay [5]; in [3]; in assay [4]) was inactive. The AC50 in assay [1] is 0.234 µM (active); in [2], 3.04 µM (active).

For `CCCCCCCCCCCCCCCCC`, in assay [4], the result was inactive.

With `CCCCCCCCCCCCCC[P+](CCCC)(CCCC)CCCC`, the AC50 with DIO1 (gene 1733) was 11.5 µM (active); in [1], 5.62 µM (active); in assay [2], 9.75 µM (active). In addition, the result in assay [3] was inactive.

As for `CSc1ccc(O)cc1C`, the outcome in [4] was inactive.

As for `Cc1cnccn1`, the outcome in assay [4] was inactive.

Turning to `C=C(C)C(=O)OCC(F)(F)C(F)(F)C(F)(F)C(F)F`, the half-maximal activity concentration (AC50) with DIO1 (gene 1733) is 25.5 µM (active).

For `O=S(=O)(O)c1ccc(Cl)cc1`, in [4], the result was inactive.

As for `CCCCCCCC/C=C\CCCCCCCC(=O)N(C)CC(=O)O`, in the assay with DIO1 (gene 1733), the AC50 was 95.4 µM (active). Also, in assay [4], the result was inactive.

As to `C=CC(=O)OCC(F)(F)C(F)(F)C(F)(F)COC(=O)C=C`, the AC50 in the assay with DIO1 (gene 1733) is 19.6 µM (active).

As to `CSc1ccc(Cl)cc1`, in assay [4], the outcome was inactive.

`CCCCC(CC)COC(=O)c1ccc(N(C)C)cc1` (configuration not stated): the outcome in assay [4] was inactive.

Regarding `CCN=C1C=CC(=C(c2ccc(N(CC)CC)cc2)c2ccc(N(CC)CC)cc2)c2ccccc21`, the half-maximal activity concentration (AC50) is 1.4 µM (active) in assay [1], 4.7 µM (active) in assay [2], 0.559 µM (active) in assay [6] and 0.559 µM (active) in assay [7]. Besides, the result in assay [3] and in assay [4] was inactive.

In the case of `CN(C)C(C)(C)CO`, the result in [4] was inactive.

`NS(=O)(=O)C(F)(F)C(F)(F)C(F)(F)C(F)(F)C(F)(F)C(F)(F)F`: in the assay on DIO1 (gene 1733), the AC50 is 44.3 µM (active).
